The list is not random: actives were taken first. Their share in the collection is about 4.2%.
NLRP3 yeast inh: NALP3 inhibition in yeast. Yeast reconstituted NLRP3/ASC/caspase-1, beta-gal luminescence, 24 h. inhibition, % at 10 µM. 330,000 compounds, 0.39% hits. AID 2825;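 active = inhibition of 50% or more; inactive = inhibition below 50%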;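 also: plate controls were induced DMSO wells for no effect and uninduced yeast grown without galactose for full effect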
TIM10 inh: inhibits growth of TIM10 yeast strain; S. cerevisiae TIM10 strain growth, BacTiter-Glo luminescence, 24 h; inhibition, % at 10 µM; 330,000 compounds, 1.4% hits; AID 463195;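 active = inhibition of 40% or more at the single tested concentration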;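 also: wild-type TIM10 isogenic control strain grown at permissive 25 °C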
tim10-1 inh: inhibits growth of tim10-1 mutant yeast; S. cerevisiae tim10-1 ts strain growth, BacTiter-Glo, 24 h; inhibition, % at 20 µM; 330,000 compounds, 2.2% hits; AID 463190;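 active = inhibition of at least 40%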;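 also: mutant grown at 25 °C; 0% = DMSO wells with yeast and 100% = wells holding no yeast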
NALP1 yeast inh: blocks the NALP1 inflammasome reconstituted in yeast; S. cerevisiae NALP1/ASC/caspase-1 growth, X-gal OD620, 72 h; 280,000 compounds, 0.61% hits; inhibition, % at 10 µM; in the data active = inhibition mostly above about 24%, no sharp cut-off; inactive = mostly below about 32%
tim23-1 inh: growth inhibitors of tim23-1 mutant yeast; S. cerevisiae tim23-1 growth, BacTiter-Glo luminescence, 24 h; inhibition, % at 20 µM; 330,000 compounds, 1.3% hits; AID 463212;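 active = growth inhibition of the mutant yeast at or above 50%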;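 also: temperature-sensitive mutant grown at 25 °C; plate controls were DMSO-treated mutant yeast for no effect and medium wells lacking yeast for full effect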
V-ATPase pH: yeast V-ATPase proton transport regulation by pHLuorin | S. cerevisiae, pHLuorin cytosolic pH fluorescence | response, % at 10 µM | 350,000 compounds, 0.37% hits | AID 504577; in the data active = response mostly above about 7.3%, no sharp cut-off; inactive = mostly below about 5.4%; also: actives read high
tim10-1 confirm: confirmation of tim10-1 mutant yeast growth inhibitors; 7,400 compounds, 56% hits; AID 463213; S. cerevisiae tim10-1 ts strain growth, BacTiter-Glo, 24 h; inhibition, % at 20 µM; shares compounds with tim10-1 inh;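 active = inhibition of yeast growth at or above a set limit in either of two repeat tests at 20 µM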;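 also: tim10-1 mutant grown at permissive 25 °C to find synthetic lethal compounds; 0% = DMSO yeast wells and 100% = medium wells without yeast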
tim10 confirm: confirmation of TIM10 yeast growth inhibitors; shares compounds with TIM10 inh; S. cerevisiae tim10 strain growth, BacTiter-Glo luminescence, 24 h; inhibition, % at 10 µM; 4,600 compounds, 63% hits;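 active = inhibition of yeast growth at or above a set limit in either of two replicates at 10 µM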;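 also: this counterscreen used the strain with wild-type TIM10; 0% = yeast with DMSO and 100% = medium wells lacking yeast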
* hit, by the source's call; / = no result given.

SMILES | NLRP3 yeast inh | TIM10 inh | tim10-1 inh | NALP1 yeast inh | tim23-1 inh | V-ATPase pH | tim10-1 confirm | tim10 confirm
CCCCn1c(=O)c(CCC(=O)O)nc2ccccc21 | -20.0 | 10.8 | 7.0 | 8.5 | -8.5 | -2.3 | / | /
COc1ccc(N2CCN(c3ncnc4scc(-c5ccc(C)cc5)c34)CC2)cc1 | 16.3 | 14.1 | -25.6 | 12.8 | 10.2 | -0.3 | / | /
Cc1cccc(OCCCOc2cccc3cccnc23)c1C | 30.1 | 46.6* | 45.6* | 19.4 | 47.9 | 1.7 | 20.1 | 38.8*
CC(C)n1c(-c2ccc(C(C)(C)C)cc2)n[nH]c1=S | 16.0 | 43.5* | 42.6* | -8.8 | 46.9 | -1.5 | 35.0* | 46.4*
CN(C)CCCN(C(=O)c1ccc(S(=O)(=O)N2CCc3ccccc32)cc1)c1nc2ccc(F)cc2s1 | 2.5 | 14.6 | 40.0 | 24.0 | 21.8 | -0.2 | 26.0 | /
Cc1ccc(-c2nn(-c3ccccc3)cc2C=O)o1 | 43.9 | 71.7* | 63.2* | 17.9 | -40.1 | -0.1 | 64.5* | 70.1*
COc1ccc(S(=O)(=O)/N=C2\C=C(Nc3ccc(O)cc3)C(=O)c3ccccc32)cc1 | 29.8 | 52.2* | 66.8* | 2.0 | 41.2 | 0.0 | 62.0* | 81.3*
CCOC(=O)C1(C)Oc2ccc(S(=O)(=O)CC)cc2NC1=O (centres undefined) | -10.4 | -27.4 | 11.4 | 7.4 | 5.2 | 1.7 | / | /
O=C(COc1ccccc1F)Nc1ccc(S(=O)(=O)N2CCCC2)cc1 | 4.0 | 43.9* | 50.1* | / | 29.0 | -1.1 | 29.9 | 33.1*
O=C(Nc1ccc2oc(-c3ccncc3)nc2c1)c1ccc2c(c1)OCCO2 | 1.8 | -6.5 | -14.2 | / | -40.0 | 3.4 | / | /
Cc1ccc(C(=O)/C=C/c2ccc(-c3ccccc3[N+](=O)[O-])o2)cc1 | 23.2 | 39.2 | 37.5 | 36.0 | 30.8 | 10.1 | / | /
CCCCn1cnc2c(oc3nc4c(cc32)CCCC4)c1=O | 7.2 | 17.7 | -20.5 | -6.8 | 23.2 | -2.4 | / | /
c1ccc(SCc2cn(C[C@H]3CC[C@@H]([C@@H]4CC[C@H](Cn5cc(CSc6ccccc6)nn5)O4)O3)nn2)cc1 | -0.9 | 19.7 | 10.6 | 2.3 | 30.9 | 0.8 | / | /
O=C(CC1S/C(=N/N=C2CCCCCC2)NC1=O)Nc1ccccc1F (centres undefined) | 15.8 | 5.5 | 17.0 | -2.2 | 24.2 | -0.5 | / | /
Cc1cc(Br)cc(C=Nc2ccc(N3CCOCC3)cc2)c1O | 4.3 | -2.2 | 21.6 | / | 38.4 | -2.2 | / | /
S=C(NN=C1C2CC3CC(C2)CC1C3)Nc1ccccc1 | -0.9 | 51.0* | 59.7* | -6.9 | 48.5 | -3.6 | 46.1* | -25.4
O=C(Nc1ccccc1)Nc1ccc(S(=O)(=O)N2CCCCC2)cc1 | 7.1 | 50.8* | 43.3* | -0.2 | 34.7 | 3.3 | 31.9* | -16.0
O=c1oc2ccccc2nc1/C=C(O)/C=C\c1ccccc1 | 14.5 | 45.3* | 57.5* | / | 39.0 | -1.2 | 46.5* | 44.1*
Cn1c(=O)c(C(=O)N2CCc3ccccc32)cc2cccnc21 | 4.8 | -11.6 | -1.0 | / | 1.6 | 1.6 | / | /
CC(C)CC(=O)NC(=S)Nc1ccc(Cl)cn1 | 37.3 | 46.8* | 43.0* | 8.4 | 49.7 | 0.8 | 37.5* | 40.1*
COc1ccccc1Cn1c(-c2ccccc2OC)nc2ccccc21 | -11.2 | 38.7 | 34.8 | 24.8 | 36.9 | 0.3 | / | /
COc1cc(OC)cc(C(=O)N2CCN(c3ccccc3F)CC2)c1 | -14.1 | -8.2 | 27.6 | 9.1 | 26.6 | 2.6 | / | /
COc1ccc(NCc2nnc(SCc3ccc(Cl)cc3)n2-c2ccccc2)cc1 | 12.9 | 54.4* | 52.4* | 20.7 | 49.9 | 1.6 | 39.4* | -24.4
C#CCNC(=O)C1=C[C@@H](c2ccc(C(F)(F)F)cc2)[C@H](CCCO)[C@@H](OCC)O1 | 18.6 | -2.1 | 13.5 | 6.5 | 17.6 | -0.5 | / | /
Cn1c(CNC(=O)c2ccco2)nnc1SCC(=O)Nc1ccccc1Cl | 13.3 | 6.5 | -1.5 | / | -2.0 | 3.4 | / | /
N#Cc1cccc(C#N)c1Oc1ccc(S(=O)(=O)Nc2ccc(Cl)cc2)cc1 | 17.6 | -2.0 | -57.8 | 13.2 | -0.5 | -6.0 | / | /
COc1ccc(C(=O)Nc2ccc(S(=O)(=O)N3CCCC3)cc2)cc1 | 17.2 | 45.4* | 54.5* | 7.1 | 37.1 | -0.4 | 30.8 | 32.6*

High-throughput results as filed in PubChem BioAssay.
